Measurements published in PubChem BioAssay (Tox21).
“And” between values parts separate entries of the source, which are not always exact repeats. Identical values can stand only once. Results filed as inconclusive are left out. Some compounds were tested as several samples or in several runs, with calls that do not always agree. The source made the active and inactive calls. Unless noted, calls come from the whole dose curve.

How the values were obtained:
[1] = Nuclear factor erythroid 2-related factor 2/antioxidant responsive element (Nrf2/ARE) small molecule agonists: qHTS cell viability counter screen in human keratinocytes (AID 1919968; active = well fitted curve in the direction sought with a large enough effect in the repeat runs; an effect the other way counts as inactive or inconclusive; note: nearly all actives have a fitted effect of over 55% in size; note: potency is the fitted concentration of half-maximal effect)
In short: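 Fluorescence read-out from CellTiter-Fluor after 1 h at 37 C. Wells held HaCaT-derived ARE-luciferase reporter cells (1,500/well) treated 23 h with DMSO-dissolved compounds. Run in the same wells as the luciferase agonist read.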

[2] = Nuclear factor erythroid 2-related factor 2/antioxidant responsive element (Nrf2/ARE) small molecule agonists: luciferase reporter gene qHTS assay in human keratinocytes (AID 1919969); note: nearly all actives have a fitted effect of over 35% in size; note: potency is the fitted concentration of half-maximal effect
[3] = target: Gonadotropin-releasing hormone receptor (Homo sapiens) (UniProt P30968); assay: Human gonadotropin-releasing hormone receptor (GnRHR) small molecule agonists, calcium flux assay in GnRHR-HEK293 cells (AID 1920063); note: nearly all actives have a fitted effect of over 35% in size
Gonadotropin-releasing hormone receptor (Homo sapiens), sequence (P30968 whole entry, looked up): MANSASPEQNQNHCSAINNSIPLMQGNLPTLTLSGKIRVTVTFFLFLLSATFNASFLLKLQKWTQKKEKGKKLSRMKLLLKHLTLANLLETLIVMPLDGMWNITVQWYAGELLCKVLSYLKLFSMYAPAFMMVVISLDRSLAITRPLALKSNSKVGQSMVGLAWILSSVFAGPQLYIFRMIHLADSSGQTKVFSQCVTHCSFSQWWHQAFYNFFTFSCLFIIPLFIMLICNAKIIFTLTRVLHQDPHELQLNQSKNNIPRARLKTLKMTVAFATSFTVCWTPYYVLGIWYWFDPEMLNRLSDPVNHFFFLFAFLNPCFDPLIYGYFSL
In short: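 Calcium-dye fluorescence, Ex/Em=480/540, recorded every 1 sec over 3 min after compound addition to GnRHR-HEK293 cells. Cells had been seeded 18 hours earlier and dye-loaded for 1 hour at 37 C. Fifteen concentrations, triplicates.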

[4] = target: KiSS-1 receptor (Homo sapiens) (UniProt Q969F8); assay: Human kisspeptin (KISS1R) small molecule agonists, calcium flux assay in KISS1R-HEK293 cells (AID 1920064; active = well fitted curve in the direction sought with a large enough effect in the repeat runs; an effect the other way counts as inactive or inconclusive)
KiSS-1 receptor (Homo sapiens), sequence (Q969F8 whole entry, looked up): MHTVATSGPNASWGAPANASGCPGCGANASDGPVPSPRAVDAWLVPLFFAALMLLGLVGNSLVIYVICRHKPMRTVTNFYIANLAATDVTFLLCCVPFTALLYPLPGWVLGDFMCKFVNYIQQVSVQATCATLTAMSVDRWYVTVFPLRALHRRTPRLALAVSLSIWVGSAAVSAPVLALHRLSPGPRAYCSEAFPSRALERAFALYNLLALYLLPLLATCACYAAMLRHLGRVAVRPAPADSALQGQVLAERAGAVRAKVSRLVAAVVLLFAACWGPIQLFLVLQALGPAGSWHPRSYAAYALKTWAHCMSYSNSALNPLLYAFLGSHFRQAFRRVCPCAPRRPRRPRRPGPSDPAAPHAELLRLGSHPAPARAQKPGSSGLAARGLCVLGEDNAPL
In short: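 Calcium flux read-out: kinetic fluorescence at Ex/Em=480/540, 1 s intervals over 3 min, after pin-tool compound addition to dye-loaded KISS1R-HEK293 cells. Fifteen concentrations, triplicates.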

[5] = G protein-coupled receptor (GPCR) small molecule agonists, calcium flux assay: HEK293 wild type cell line counter screen (AID 1920065)
In short: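 Agonist mode; 18 h seeding at 37 C, 1 h dye load at 37 C; compounds pinned from DMSO, ATP as positive control; kinetic fluorescence 480/540 nm, 3 min, 1 s reads; 15 concentrations, triplicate.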

[6] = p53 small molecule agonists, cell-based qHTS assay with human liver microsomes: qHTS cell viability counter screen (AID 1963579); note: nearly all actives have a fitted effect of over 45% in size
In short: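 HLM-supplemented (0.5 mg/mL final) and NADPH-supplemented (0.5 mg/mL final) p53RE-bla cultures, 4,000 cells per well, were dosed with compounds in DMSO for 16 h at 37 C; luminescent ATP detection (CellTiter-Glo, 30 min, room temperature) quantified surviving cells.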

[7] = p53 small molecule agonists, cell-based qHTS assay with rat liver microsomes: qHTS cell viability counter screen (AID 1963580); note: nearly all actives have a fitted effect of over 45% in size
In short: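 Cytotoxicity counter screen: intracellular ATP read by CellTiter-Glo luminescence in the p53 reporter wells. HCT-116 p53RE-bla cells were treated for 16 h at 37 C alongside rat liver microsomes and NADPH, each 0.5 mg/mL final.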

[8] = p53 small molecule agonists, cell-based qHTS assay: qHTS cell viability counter screen (AID 1963581); note: nearly all actives have a fitted effect of over 45% in size
In short: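 Cytotoxicity read-out: ATP-based luminescence (CellTiter-Glo, 30 min RT) measured in the same wells as the p53 reporter assay, HCT-116 p53RE-bla cells, 16 h compound exposure at 37 C.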

[9] = target: 5-hydroxytryptamine receptor 2A (Homo sapiens) (UniProt P28223); assay: 5-hydroxytryptamine receptor 2A (HTR2A) small molecule antagonists, cell-based qHTS assay (AID 1963586); note: nearly all actives have a fitted effect of over 45% in size
5-hydroxytryptamine receptor 2A (Homo sapiens), sequence (P28223 whole entry, looked up): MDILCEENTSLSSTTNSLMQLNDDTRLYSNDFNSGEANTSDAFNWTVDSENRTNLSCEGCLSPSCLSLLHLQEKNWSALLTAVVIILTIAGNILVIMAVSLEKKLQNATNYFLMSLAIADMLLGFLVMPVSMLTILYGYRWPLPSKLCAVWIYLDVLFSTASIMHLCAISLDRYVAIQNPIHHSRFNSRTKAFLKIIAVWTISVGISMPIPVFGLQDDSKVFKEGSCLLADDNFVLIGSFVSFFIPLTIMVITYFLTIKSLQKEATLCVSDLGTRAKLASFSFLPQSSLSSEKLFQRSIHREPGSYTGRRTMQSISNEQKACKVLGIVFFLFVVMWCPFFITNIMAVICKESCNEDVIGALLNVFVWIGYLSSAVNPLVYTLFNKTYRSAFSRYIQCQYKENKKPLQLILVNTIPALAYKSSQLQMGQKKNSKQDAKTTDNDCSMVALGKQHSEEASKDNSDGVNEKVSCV
In short: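 CHO cells stably expressing human HTR2A were plated for 18 h at 37 C, then loaded with calcium dye for 1 h. Compounds were preincubated 5 min at room temperature before DOI (4 nM solution) was added. Kinetic fluorescence was read for 3 min.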

[10] = target: 5-hydroxytryptamine receptor 2A (Homo sapiens) (UniProt P28223); assay: 5-hydroxytryptamine receptor 2A (HTR2A) small molecule agonists, cell-based qHTS assay (AID 1963587); note: nearly all actives have a fitted effect of over 30% in size
In short: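 Kinetic calcium-flux fluorescence (2 min, 1 sec intervals) after compound addition in agonist mode. HTR2A-CHO cells were cultured 18 h, then dye-loaded 1 h at 37 C.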

[11] = target: Muscarinic acetylcholine receptor M1 (Homo sapiens) (UniProt P11229); assay: Cholinergic receptor muscarinic 1 (CHRM1) small molecule antagonists, cell-based qHTS assay (AID 1963588); note: nearly all actives have a fitted effect of over 40% in size
Muscarinic acetylcholine receptor M1 (Homo sapiens), sequence (P11229 whole entry, looked up): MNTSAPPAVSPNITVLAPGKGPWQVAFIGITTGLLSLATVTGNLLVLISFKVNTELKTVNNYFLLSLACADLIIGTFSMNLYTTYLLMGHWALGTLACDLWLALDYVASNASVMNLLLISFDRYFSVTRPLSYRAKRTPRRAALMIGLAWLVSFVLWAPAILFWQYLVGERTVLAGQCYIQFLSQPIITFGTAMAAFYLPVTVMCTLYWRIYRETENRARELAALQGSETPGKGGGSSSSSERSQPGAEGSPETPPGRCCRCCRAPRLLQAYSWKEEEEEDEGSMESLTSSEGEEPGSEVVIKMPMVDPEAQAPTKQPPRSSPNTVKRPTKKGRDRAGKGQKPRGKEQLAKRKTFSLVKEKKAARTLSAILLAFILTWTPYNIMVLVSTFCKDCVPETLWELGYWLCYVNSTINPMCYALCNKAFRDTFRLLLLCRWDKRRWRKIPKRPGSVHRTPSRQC
In short: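 Compounds were tested at 15 concentrations in three independent runs. Dye-loaded CHRM1-CHO cells were exposed 5 min at room temperature before stimulation by acetylcholine added at 50nM. Intracellular calcium was read kinetically on FDSS for 3 min.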

[12] = target: Muscarinic acetylcholine receptor M1 (Homo sapiens) (UniProt P11229); assay: Cholinergic receptor muscarinic 1 (CHRM1) small molecule agonists, cell-based qHTS assay (AID 1963589); note: nearly all actives have a fitted effect of over 35% in size
In short: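 Calcium flux read-out: kinetic fluorescence at 1 sec intervals after pin-tool compound addition to dye-loaded CHRM1-CHO cells (human M1). Agonist mode; 15 concentrations tested in triplicate independent runs.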

[13] = target: Beta-2 adrenergic receptor (Homo sapiens) (UniProt P07550); assay: Adrenergic beta2 receptor (ADRB2) small molecule antagonists, cell-based qHTS assay (AID 1963592); note: series mostly up to about 92 µM; nearly all actives have a fitted effect of over 50% in size
Beta-2 adrenergic receptor (Homo sapiens), sequence (P07550 whole entry, looked up): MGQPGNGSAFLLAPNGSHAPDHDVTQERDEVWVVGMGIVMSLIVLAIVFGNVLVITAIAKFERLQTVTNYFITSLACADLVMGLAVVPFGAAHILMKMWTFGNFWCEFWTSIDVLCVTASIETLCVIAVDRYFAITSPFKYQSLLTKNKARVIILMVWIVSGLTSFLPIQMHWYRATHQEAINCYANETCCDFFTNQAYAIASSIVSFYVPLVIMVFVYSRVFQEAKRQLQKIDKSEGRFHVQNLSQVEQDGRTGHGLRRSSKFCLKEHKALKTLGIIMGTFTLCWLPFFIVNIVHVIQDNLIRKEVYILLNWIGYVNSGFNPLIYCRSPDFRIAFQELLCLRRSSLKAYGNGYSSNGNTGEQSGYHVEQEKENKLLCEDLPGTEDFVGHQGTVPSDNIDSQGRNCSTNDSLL
In short: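 Assay format: CHO-ADRB2 cells, 18-20hr seeding at 37C/5% CO2, then compound plus 1nM isoproterenol agonist mix for 0.5hr RT. Homogeneous time-resolved fluorescence cAMP detection after 1hr, expressed as 665/615 nm ratio.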

[14] = target: Beta-2 adrenergic receptor (Homo sapiens) (UniProt P07550); assay: Adrenergic beta2 receptor (ADRB2) small molecule agonists, cell-based qHTS assay (AID 1963593);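 note: CHO cells stably overexpressing human ADRB2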
In short: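 CHO cells stably over-expressing ADRB2 were plated overnight at 37C, then dosed with compounds plus a stimulation mix containing 100uM IBMX and 25uM Ro-20-1724 for 0.5hr at room temperature. cAMP was measured by HTRF competition, 1hr.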

[15] = target: D(2) dopamine receptor (Homo sapiens) (UniProt P14416); assay: Dopamine D2 receptor (DRD2) small molecule agonists, cell-based qHTS assay (AID 1963594); note: nearly all actives have a fitted effect of over 35% in size
D(2) dopamine receptor (Homo sapiens), sequence (P14416 whole entry, looked up): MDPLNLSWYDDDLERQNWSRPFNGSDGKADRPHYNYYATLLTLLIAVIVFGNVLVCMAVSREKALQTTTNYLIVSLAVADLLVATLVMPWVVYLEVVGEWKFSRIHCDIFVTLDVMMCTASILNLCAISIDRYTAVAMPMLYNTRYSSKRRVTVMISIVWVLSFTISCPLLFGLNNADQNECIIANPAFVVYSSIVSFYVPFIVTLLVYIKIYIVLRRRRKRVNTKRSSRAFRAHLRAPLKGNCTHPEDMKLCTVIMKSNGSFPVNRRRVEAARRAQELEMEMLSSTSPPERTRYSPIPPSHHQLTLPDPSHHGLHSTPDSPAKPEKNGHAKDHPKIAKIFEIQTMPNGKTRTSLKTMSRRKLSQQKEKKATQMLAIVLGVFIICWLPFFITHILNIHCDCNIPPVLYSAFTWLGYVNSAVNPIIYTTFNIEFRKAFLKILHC
In short: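 cAMP accumulation in DRD2-HEK293 cells measured by HTRF after 1 h detection; compounds added 10 min before NKH477 (200nM […]) forskolin-analogue stimulation, 30 min at room temperature, with Ro20-1724 present at 0.1 mM final.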

[16] = target: D(2) dopamine receptor (Homo sapiens) (UniProt P14416); assay: Dopamine D2 receptor (DRD2) small molecule antagonists, cell-based qHTS assay (AID 1963595; active = well fitted inhibition curve with a large enough effect in the signal ratio in the repeat runs, with a control signal flat; the % refers to the signal ratio)
In short: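 HTRF cAMP read-out at 665 and 620 nm emission (340 nm excitation). Antagonist mode: compounds were tested against 12 nM quinpirole in DRD2-HEK293 cells, with 200 nM NKH477 raising cAMP and 0.1 mM Ro20-1724 blocking its breakdown.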

[17] = cAMP Responsive Elements (CRE) small molecule agonists, cell-based qHTS assay (AID 1963590)
In short: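 Beta-lactamase reporter readout: LiveBLAzer B/G FRET substrate, 2 h at room temperature, added after 3 h compound treatment of CRE-bla HEK 293T cells at 37 C/5% CO2.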

[18] = cAMP Responsive Elements (CRE) small molecule antagonists, cell-based qHTS assay (AID 1963591; active = well fitted inhibition curve with a large enough effect in the signal ratio in the repeat runs, not every such curve was filed as active; the % refers to the signal ratio)
In short: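 HEK293T CRE-bla; 18 h preincubation; compound pin-transfer; NKH477 0.25 uM final, 3 h, 37 C; LiveBLAzer FRET substrate 2 h RT.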

[19] = p53 small molecule agonists, cell-based qHTS assay (AID 1963582; active = well fitted activation curve with a large enough effect in the signal ratio in the repeat runs, not every such curve was filed as active; the % refers to the signal ratio)
In short: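 Fluorescence intensity read-out of a beta-lactamase reporter under a p53 response element. Cells were exposed to DMSO-dissolved compounds for 16 h at 37 C, then developed with FRET substrate for 2 h at RT.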

Measured: Potency

Clc1cccc(Cl)c1
not listed: [17] | [18] | [19]
inactive: all other assays above

O=C/C(Cl)=C(/Cl)C(=O)O
active: [2] 68.5 µM and 68.6 µM
not listed: [9] | [11] | [19]
inactive: all other assays above

O=C(CCl)c1ccc(Cl)cc1Cl
inactive and 11.9 µM (active): [1]
active: [2] 60.8 µM and 11.9 µM
not listed: [14] | [19]
inactive: all other assays above

CN(C)[C@@H]1C(=O)C(C(N)=O)=C(O)[C@@]2(O)C(=O)C3=C(O)c4c(O)cccc4[C@@](C)(O)[C@H]3[C@H](O)[C@@H]12
not listed: [19]
inactive: all other assays above

O=c1[nH]c(=O)n(Cl)c(=O)n1Cl
not listed: [14] | [16] | [19]
inactive: all other assays above

Oc1c(Br)cc(Br)cc1Br
not listed: [14] | [15] | [18] | [19]
inactive: all other assays above

CC(C)COC(=O)c1ccccc1C(=O)OCC(C)C
not listed: [10] | [19]
inactive: all other assays above

Cc1ccc(OP(=O)(Oc2ccc(C)cc2)Oc2ccc(C)cc2)cc1
61 µM (active) and inactive: [2]
not listed: [8]
inactive: all other assays above

Cc1ccc(N)c(C)c1
not listed: [14] | [16] | [19]
inactive: all other assays above

O=[N+]([O-])/N=C1\NCCN1Cc1ccc(Cl)nc1
not listed: [19]
inactive: all other assays above

CCCCC(CC)COC(=O)Cl (stereo unspecified)
not listed: [14] | [19]
inactive: all other assays above

CCOP(=S)(OCC)SCCSCC
not listed: [8]
inactive: all other assays above

O=C1CCCN1
not listed: [12] | [19]
inactive: all other assays above

CCC[N+]1(C)CCCCC1
not listed: [19]
inactive: all other assays above

O=C(O)CF
not listed: [14] | [19]
inactive: all other assays above

CCOC(=O)c1ccccc1N
not listed: [12] | [19]
inactive: all other assays above
